Sampled rows, rich in hits. Any-hit rate of the full collection: about 1.3%.
LANA-H2B inh: blockers of LANA interaction with H2A/H2B – biochemical, FP readout, HTS, primary screen. Protein LANA1 (Human herpesvirus 8 type P (isolate GK18)), Q9QR71. cell-free LANA-H2A/H2B peptide, fluorescence polarization. inhibition, % (no concentration beside the values). AID 2629, 2010. 320,000 compounds, 0.6% hits; in the data active = inhibition mostly above about 10%, no sharp cut-off; inactive = mostly below about 6.7%
RTF Ca sens act: cardiac RTF calcium sensitivity activators, primary screen, biochemical, IANBD-TnC fluorescence, EC20 calcium; Troponin I, cardiac muscle (Homo sapiens) + Troponin T, cardiac muscle (Homo sapiens) + …; IANBD-labeled TnC RTF fluorescence at EC20 calcium; 0% EC20 calcium, 100% full calcium; activation, % at 7.2 µM; 340,000 compounds, 0.24% hits;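 active = activation above the mean over all tested compounds plus 3 SD, cut at about 30% in these data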;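 also: rise in fluorescence read as greater calcium sensitivity of cardiac thin filaments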
LANA DNA inh: inhibitors of KSHV C-LANA binding to DNA, primary screen, biochemical, fluorescence polarization, FAM-LBS DNA, MBP-C-LANA, single point; Kaposi's sarcoma herpesvirus LANA C-terminal domain (residues 932-1162) DNA binding; inhibition, % at 9 µM; 340,000 compounds, 0.078% hits;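 active = highest replicate inhibition at or above 60% at 9 µM, even if other replicates fall short; inactive = all replicates below 60% inhibition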
Keap1-Nrf2 PPI: Keap1-Nrf2 protein-protein interaction inhibitors, primary screen, biochemical, fluorescence polarization, single point; 340,000 compounds, 0.15% hits; Keap1 Kelch-Nrf2 peptide fluorescence polarization, 1536-well; inhibition, % at 9.4 µM; Kelch-like ECH-associated protein 1 (Homo sapiens), Q14145; in the data active = inhibition above about 12%;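 also: human Keap1 Kelch domain with fluorescein labeled Nrf2 9mer peptide probe; higher means more block of Keap1 binding to Nrf2 peptide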
Cardiac RTF inh: cardiac RTF calcium sensitivity inhibitors, primary screen, biochemical, IANBD-TnC fluorescence, EC70 calcium; Troponin I, cardiac muscle (Homo sapiens) + Troponin T, cardiac muscle (Homo sapiens) + …; IANBD-labeled cardiac RTF, Ca2+ fluorescence; inhibition, % at 7.15 µM; 340,000 compounds, 0.12% hits; AID 493244, 2011;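 active = inhibition above the mean inhibition of all tested compounds plus 3 SD, cut at about 17% in these data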;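 also: assay run at fixed EC70 calcium of 1.6 mM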
E coli Lon inh: inhibitors of E. coli Lon protease, primary screen, biochemical, fluorescence polarization; purified E. coli Lon protease; inhibition, % at 7.94 µM; 360,000 compounds, 0.42% hits; AID 602123, 2011; in the data active = inhibition above about 13%, passing the limit was not always enough
Target sequence (P0A9M0 whole entry, looked up): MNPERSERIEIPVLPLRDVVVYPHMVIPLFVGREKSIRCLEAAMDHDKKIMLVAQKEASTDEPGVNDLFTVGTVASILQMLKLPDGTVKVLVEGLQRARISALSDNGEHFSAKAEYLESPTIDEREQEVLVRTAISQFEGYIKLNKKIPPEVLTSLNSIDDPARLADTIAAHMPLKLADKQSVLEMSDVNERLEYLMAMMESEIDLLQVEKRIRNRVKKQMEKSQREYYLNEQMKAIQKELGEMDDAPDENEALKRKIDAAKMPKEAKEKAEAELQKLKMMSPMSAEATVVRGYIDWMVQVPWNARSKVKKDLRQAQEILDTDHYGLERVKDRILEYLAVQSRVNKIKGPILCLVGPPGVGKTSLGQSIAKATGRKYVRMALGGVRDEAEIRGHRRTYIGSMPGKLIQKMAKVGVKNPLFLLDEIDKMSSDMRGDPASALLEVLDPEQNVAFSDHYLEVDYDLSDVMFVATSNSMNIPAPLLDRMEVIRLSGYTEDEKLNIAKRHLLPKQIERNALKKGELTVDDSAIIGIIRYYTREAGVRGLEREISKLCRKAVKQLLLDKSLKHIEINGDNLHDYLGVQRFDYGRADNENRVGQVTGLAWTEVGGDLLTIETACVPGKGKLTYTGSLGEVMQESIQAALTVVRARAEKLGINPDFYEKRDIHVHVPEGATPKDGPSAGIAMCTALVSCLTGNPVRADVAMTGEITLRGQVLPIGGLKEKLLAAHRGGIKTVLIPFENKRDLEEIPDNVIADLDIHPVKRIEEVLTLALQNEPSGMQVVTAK
Hits are given with their value; 0 = inactive; - = not tested or not shown; + = active, no number; ! = not confirmed by another sample.

SMILES	LANA-H2B inh	RTF Ca sens act	LANA DNA inh	Keap1-Nrf2 PPI	Cardiac RTF inh	E coli Lon inh
Cc1ccc(N2C(=O)N(CC(=O)Nc3ccc(C)cc3[N+](=O)[O-])C(=O)C2C)cc1 (stereo unspecified)	0	0	0	0	0	0
CCOC(=O)c1ncn2c1CN(C)C(=O)c1cc(F)ccc1-2	29!	0	0	0	0	0
CN(C)c1ccc(/C=C/C(=O)c2cccc(Br)c2)cc1	0	135.1	0	0	0	0
Cc1cc(NC(=O)CSc2nc3cc(Cl)ccc3o2)no1	0	0	0	0	0	0
CCCCn1c(N)c(N(CC)C(=O)c2cc(CC)c(C)s2)c(=O)[nH]c1=O	0	0	0	0	0	0
O=C(O)c1cc(Cl)ccc1-c1ccc(/C=C/c2cc(C(F)(F)F)[nH]c(=O)n2)o1	0	448	0	0	0	0
CCOc1cc(/C=N/NC(=O)C(=O)N2CCCC2)ccc1O	0	0	0	0	0	0
Cn1ccnc1C(O)c1ccccc1 (stereo unspecified)	0	0	0	0	0	0
O=C(CN1CCCC1)Nc1ccc(S(=O)(=O)N2CCCCC2)cc1	35	0	0	0	0	0
Cc1ccccc1NC(=O)CSc1n[nH]c(-c2ccco2)n1	15.8	0	0	0	0	0
CC(=O)Nc1sc(/C(C#N)=C\c2cccc(Cl)c2)nc1-c1ccc(C)cc1	0	43	0	0	0	0
Cc1ccc(C)c(C(=O)COC(=O)c2ccc(C)c(S(=O)(=O)N3CCOCC3)c2)c1	13.7	0	0	0	0	0
COc1ccc([N+](=O)[O-])cc1NC(=O)c1ccc(-n2nc(C)cc2C)cc1	0	0	0	0	0	0
Cc1cc(/C=C2/C(=O)N(C)C(=S)N2C)ccc1N1CCCC1	0	32	0	0	0	0
O=C1c2ccccc2C(=O)c2c1cccc2N1CCCC1	0	0	0	0	0	0
N#C/C(=C/c1ccc(-c2ccc(S(N)(=O)=O)cc2)o1)c1nc2ccccc2s1	0	347	0	0	0	0
O=c1[nH]c2ccc(N=Cc3c(O)ccc4cc(Br)ccc34)cc2[nH]1	-	30	0	0	0	0
Cc1cccc2c1c1ccc3c(c1n2C)C(=O)C=CC3=O	-	0	0	0	0	0
COC(=O)CN1C(=O)S/C(=C/c2ccc(N3CCCCC3)o2)C1=O	0	322	0	0	0	0
Cc1nc(Cl)sc1C(=O)Nc1cccc(Cl)c1	0	0	0	0	0	0
C=C(C)COc1ccc(-c2nc(N)ncc2-c2ccc(Br)cc2)c(O)c1	0	0	0	0	0	0
CCCNc1cc(=S)nc(N)[nH]1	0	0	0	0	0	0
CCCCN(C)CC(O)Cn1cc(/C=C/C(=O)c2cccs2)c2ccccc21 (stereo unspecified)	+	0	0	0	0	0
COC(=O)[C@H](C)NC(=O)c1cc2c(cn1)[nH]c1ccccc12	0	32	0	0	0	0
CC(NC(=O)/C(C#N)=C/c1ccc([N+](=O)[O-])o1)c1ccccc1 (stereo unspecified)	0	0	0	0	0	0
SMILES	LANA-H2B inh	RTF Ca sens act	LANA DNA inh	Keap1-Nrf2 PPI	Cardiac RTF inh	E coli Lon inh
CCCCCCCNC(=O)C1(CC2CC(c3ccc(Cl)cc3)=NO2)CCN(C(=O)CCCCCBr)CC1 (stereo unspecified)	0	0	0	0	0	0
O=C1CCC(C(=O)Nc2cccc(Oc3ccccc3)c2)=NN1	0	0	0	0	0	0
O=C(NC1CCC1)C1CCC(=O)N(Cc2cccc(F)c2)C1 (stereo unspecified)	37.6	0	0	0	0	0
COc1ccc(/C=N/N=C2/NC(=O)CC(C(=O)O)S2)cc1 (stereo unspecified)	0	0	0	0	0	0
CCN1C(=O)/C(=C/c2ccc(N3CCCC3)cc2)NC1=S	0	151	0	0	0	0
Cc1ccc(/C=C/C(=O)O)cc1S(=O)(=O)NCC1CCCO1 (stereo unspecified)	0	0	0	0	0	0
Cc1noc(C)c1COC(=O)c1cc(S(=O)(=O)N2CCOCC2)ccc1F	31.4	0	0	0	0	0
O=C(O)c1ccccc1-c1ccc(/C=C/c2cc(C(F)(F)F)[nH]c(=O)n2)o1	-	727	0	0	0	0
CN(C)c1ccc(/C=N/N(CCO)C2=NS(=O)(=O)c3ccccc32)cc1	0	316	0	0	0	0
Cc1ccc(CNC(=S)NCc2ccncc2)cc1	0	0	0	0	0	0
Cc1ccc(N2C(SCC(=O)O)=NC(=Nc3cccc(C)c3)C23CCCC3)cc1	0	0	0	0	0	0
Cc1cccc(-n2c(C)cc(C=C3C(=O)c4ccccc4C3=O)c2C)c1	0	62	0	0	0	0
COc1cc(/C=C2\SC(=Nc3ccc(O)cc3)NC2=O)cc(OC)c1O	11	0	0	0	0	0
O=C(COC(=O)c1c(F)cccc1Cl)NC(=O)Nc1ccc2c(c1)OCCO2	0	0	0	0	0	0
O=C(CSc1nnc(-c2ccco2)c(-c2ccco2)n1)Nc1ccccc1	0	0	0	0	0	157.4
N#C/C(=C\c1ccccn1)c1nc2ccccc2s1	0	60	0	0	0	0
CN(C(=O)CCN1C(=O)S/C(=C\c2ccccc2)C1=O)C1CCS(=O)(=O)C1 (stereo unspecified)	17.8	0	0	0	0	0
O=c1oc2ccccc2c2oc3cc(O)c(O)cc3c12	0	0	0	0	0	0
CCOc1ccc(N(CC(=O)Nc2cccc(Br)c2)S(C)(=O)=O)cc1	35.7	0	0	0	0	0

Screening data from PubChem BioAssay.
